Screens as filed in PubChem BioAssay.
D2 antag: HTS Assay for Allosteric Antagonists of the Human D2 Dopamine Receptor: Primary Screen for Antagonists. 2% of 340,000 active. inhibition, % at 10 µM. HEK293 TREx D2 cells, calcium flux, dopamine EC80. AID 485344, 2010; in the data active means inhibition above about 30%; inactive means below that, where a call was filed; further: 0% is about no effect
Target sequence (P14416 whole entry, looked up): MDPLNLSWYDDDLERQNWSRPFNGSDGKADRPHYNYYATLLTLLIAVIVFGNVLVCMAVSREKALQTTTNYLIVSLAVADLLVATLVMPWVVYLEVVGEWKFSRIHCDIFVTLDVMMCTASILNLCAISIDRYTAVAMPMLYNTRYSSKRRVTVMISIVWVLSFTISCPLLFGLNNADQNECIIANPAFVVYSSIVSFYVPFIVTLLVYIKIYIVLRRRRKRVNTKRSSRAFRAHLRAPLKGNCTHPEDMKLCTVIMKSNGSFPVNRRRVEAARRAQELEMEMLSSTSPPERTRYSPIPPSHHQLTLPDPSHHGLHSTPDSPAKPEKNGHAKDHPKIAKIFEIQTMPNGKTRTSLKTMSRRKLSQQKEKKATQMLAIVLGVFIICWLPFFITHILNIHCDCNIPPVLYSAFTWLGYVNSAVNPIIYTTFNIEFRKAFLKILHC
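Antagonism is scored as inhibition of an EC80 dopamine-evoked calcium signal in a force-coupled, tetracycline-inducible HEK293 T-REx D2 line, with compound present 180 s before agonist.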
D2 ag-1: Beta-Arrestin HTS for Positive Allosteric Modulators of the Human D2 Dopamine Receptor: Agonists | DiscoveRx PathHunter D2 beta-arrestin, luminescence, 90 min; 100% = 57 uM dopamine signal | activation, % (concentration not given with the values) | 0.084% of 360,000 active; in the data active means activation above about 40%; inconclusive means between about 15% and that limit
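Agonist mode: compounds alone added to overnight-plated D2 PathHunter cells for 90 min at 37 C, with 57 uM final dopamine (EC100) defining full response. Beta-arrestin recruitment detected by chemiluminescent reagent, read after 1 h at ambient temperature.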
D2 PAM-1: Beta-Arrestin HTS for Positive Allosteric Modulators of the Human D2 Dopamine Receptor: Potentiators. DiscoveRx D2 beta-arrestin cells, luminescence, 90 min; 100% = 57 uM dopamine signal. 0.23% of 360,000 active. potentiation, % (concentration not given with the values). D(2) dopamine receptor (Homo sapiens), P14416; in the data active means potentiation above about 50%; inconclusive means mostly about 30% to 49%
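PathHunter beta-arrestin assay in DiscoveRx D2 cells. Compounds were added with an EC20 of dopamine (50 nM final) for 90 min at 37 deg C. Luminescence was read 1 h after detection reagent, with 57 uM dopamine as the EC100 control.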
D2 ag-2: HTS Assay for Allosteric Agonists of the Human D2 Dopamine Receptor: Primary Screen for Agonists. D(2) dopamine receptor (Homo sapiens), P14416. HEK293 T-REx D2 cells, calcium flux agonist mode. activation, % at 2 µM. 0.53% of 340,000 active;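 active means activation over 3 SD above normal in the single-dose calcium agonist read, cut at about 30% in these data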; further: 0% is about no effect
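Agonism scored from kinetic calcium signal (1 read/sec, 180 s) following compound pin transfer, after a 10 s baseline. Cells: HEK293 Trex line expressing inducible D2 receptor coupled to calcium, dye-loaded after overnight culture at 30 C.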
D2 PAM-2: HTS Assay for Positive Allosteric Modulators of the Human D2 Dopamine Receptor: Primary Screen for Potentiators. 0.34% of 340,000 active. potentiation, % at 10 µM. HEK293 T-REx D2, calcium flux, EC20 dopamine potentiation;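 active means potentiation over 3 SD above the plate norm, cut at about 30% in these data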; further: 0% is about no effect
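Primary screen. Calcium kinetics in induced HEK293 T-REx D2 cells: compound pre-addition 180 s, EC20 dopamine, 180 s more.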
D3 arrestin ag: qHTS of D3 Dopamine Receptor Agonist: D3 Dopamine Receptor B-arrestin Agonist Confirmatory Assay. shares compounds with D2 ag-2. DiscoveRx D3 beta-arrestin cells, luminescence, 90 min. Potency, µM (highest dose often 76.9 µM), for the others: at the top dose activation, hits mostly activators. 4% of 2,300 active;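 further: potency means the concentration at half of the fitted maximal effect; 100% = dopamine control response; nearly all actives have a fitted effect of over 70% in size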
D2 ag-3: qHTS of D3 Dopamine Receptor Agonist: D2 Dopamine Receptor B-arrestin Agonist Counterscreen. shares compounds with D2 ag-2. DiscoveRx PathHunter D2 beta-arrestin, luminescence, 90 min; response scale: percent relative to full dopamine signal. Potency, µM (highest dose often 76.9 µM), without a hit: top-dose activation, usual class: activators. 5.9% of 2,300 active. AID 720507, 2013; further: potency means the concentration at half of the fitted maximal effect; % of control where 0% means no effect; nearly all actives have a fitted effect of over 70% in size
The depositor's hits bear a star. In the library only some 2.4% were active in any assay of this set; here they are far more common. Unless noted, the call rests on the fitted dose curve; in most records, active means well fitted activation curve with a large enough effect; inconclusive means small, poorly fitted or top-dose-only effect; inactive means flat fitted curve, though single readings scatter.

How did Nc1nc(CN2CCN(c3ccccn3)CC2)nc(Nc2ccc(F)cc2)n1 do in these assays?
D2 antag: 73.2*; D2 ag-1: inconclusive; D2 PAM-1: 16.8; D2 ag-2: 73.7*; D2 PAM-2: -24.4; D3 arrestin ag: -8.2%; D2 ag-3: inconclusive

What do the screens show for `Cc1cc(C)cc(NC(=O)CCC(=O)Nc2nnc(C(F)(F)F)s2)c1`?
D2 antag: 13.6; D2 ag-1: -3.0; D2 PAM-1: -2.0; D2 ag-2: 0.0; D2 PAM-2: 7.6

How did CCCN(CCC)CCCNS(=O)(=O)c1cc(Br)cc2c1N(C(C)=O)CC2 do in these assays?
D2 antag: 26.0; D2 ag-1: 7.2; D2 PAM-1: -32.7; D2 ag-2: 58.9*; D2 PAM-2: -16.2; D3 arrestin ag: 23.3%; D2 ag-3: 21.3%

How did OC(COCc1ccccc1)CN1CCN(c2ccccc2F)CC1 (stereo not drawn) do in these assays?
D2 antag: 111.1*; D2 ag-1: 6.2; D2 PAM-1: -29.5; D2 ag-2: 64.4*; D2 PAM-2: -22.3; D3 arrestin ag: inconclusive; D2 ag-3: inconclusive

How did Cc1cccc(Nc2ncnc(N)c2[N+](=O)[O-])n1 do in these assays?
D2 antag: -25.5; D2 ag-1: -4.0; D2 PAM-1: -4.8; D2 ag-2: 0.9; D2 PAM-2: 4.4

How did CCOCCCn1c(=S)[nH]c2cc(C(=O)NCCN(CC)CC)ccc2c1=O do in these assays?
D2 ag-1: 8.5; D2 PAM-1: 1.5; D2 PAM-2: -12.5; D3 arrestin ag: -7.8%; D2 ag-3: 11.8%

Results for O=C(NCCc1ccccc1)c1ccc(-c2ccccc2C(F)(F)F)o1 ?
D2 antag: -8.0; D2 ag-1: -0.3; D2 PAM-1: -17.5; D2 ag-2: -0.6; D2 PAM-2: -18.7

What do the screens show for `CCOC(=O)c1ccc(-c2c(-c3ccc(OC)cc3)oc(=O)c3cc(OC)c(OC)cc23)cc1F`?
D2 ag-1: 1.0; D2 PAM-1: 3.4; D3 arrestin ag: -2.8%; D2 ag-3: -0.7%

How did CCOC(=O)C(NC(=O)c1ccccc1Cl)(Nc1ccc(C(F)(F)F)cc1)C(F)(F)F (stereo not drawn) do in these assays?
D2 antag: -9.4; D2 ag-1: -3.3; D2 PAM-1: -5.0; D2 ag-2: 29.0; D2 PAM-2: 2.9; D3 arrestin ag: -6.8%; D2 ag-3: -2.4%

What do the screens show for `COc1ccc(NC(=O)C(C)n2nc(-c3ccc(C)c(C)c3)ccc2=O)cc1OC` (stereo not drawn)?
D2 ag-2: -0.3; D2 PAM-2: -4.2

Results for CCCCC(=O)N1CCc2cc(OC)c(OC)cc2C1COc1ccc(OC)cc1 (stereo not drawn) ?
D2 ag-2: -0.6; D2 PAM-2: 5.0

Results for CCCCOc1ccc(-c2nnn(CC(=O)c3c[nH]c4ccccc34)n2)cc1 ?
D2 antag: 9.5; D2 ag-1: 3.5; D2 PAM-1: 11.0; D2 ag-2: 56.0*; D2 PAM-2: -3.2; D3 arrestin ag: 2.8%; D2 ag-3: -3.3%

How did O=C(COc1ccc2ccccc2c1)N[C@@H](C(=O)O)c1ccc(O)cc1 do in these assays?
D2 antag: -24.7; D2 ag-1: 5.9; D2 PAM-1: 6.6; D2 ag-2: -1.2; D2 PAM-2: 10.6

What do the screens show for `CC(=O)c1ccc(OCC(=O)OCC(=O)N(CC(C)C)c2c(N)n(Cc3ccccc3)c(=O)[nH]c2=O)cc1`?
D2 antag: 10.7; D2 ag-1: -2.5; D2 PAM-1: -10.4; D2 ag-2: 0.8; D2 PAM-2: -4.0

Results for COc1cccc(CN(C)C(=O)c2cccc(S(=O)(=O)N3CCN(Cc4ccccc4)CC3)c2)c1OC ?
D2 antag: 0.1; D2 ag-1: -2.8; D2 PAM-1: -12.4; D2 ag-2: 1.9; D2 PAM-2: -0.1; D3 arrestin ag: 29.3%; D2 ag-3: 20.1%

Results for Cc1ccc(NC(=O)c2nnn(Cc3cccc(C(F)(F)F)c3)c2N)c(C)c1 ?
D2 ag-2: 0.6; D2 PAM-2: 2.0

How did COc1cc(NC(=O)Cn2nnc(-c3ccc(C(F)(F)F)cc3)n2)c(C(=O)O)cc1OC do in these assays?
D2 ag-2: 1.4; D2 PAM-2: -2.9

How did Cc1cccc(NS(=O)(=O)c2ccc3oc(=O)ccc3c2)c1C do in these assays?
D2 antag: 10.1; D2 ag-1: -2.4; D2 PAM-1: -0.7; D2 ag-2: -0.4; D2 PAM-2: -1.8

Results for COc1cccc(/C=C/C(=O)OCC(=O)NCCc2ccccc2)c1 ?
D2 antag: 9.0; D2 ag-1: -1.6; D2 PAM-1: -3.1; D2 ag-2: 46.5*; D2 PAM-2: -20.2; D3 arrestin ag: -10.5%; D2 ag-3: -4.1%

What do the screens show for `O=C(CCc1ccc(O)c(O)c1)NNC(=S)NCCc1ccccc1`?
D2 antag: 29.1; D2 ag-1: 9.8; D2 PAM-1: 7.8; D2 ag-2: 46.4*; D2 PAM-2: -24.5; D3 arrestin ag: inconclusive; D2 ag-3: 13.0%

How did NS(=O)(=O)c1ccc(CCNS(=O)(=O)c2cccc(C(=O)O)c2)cc1 do in these assays?
D2 antag: 17.9; D2 ag-1: -5.5; D2 PAM-1: -1.9; D2 ag-2: 0.1; D2 PAM-2: -6.5

How did CCC(=O)NC(C)C(c1cccs1)N1CCN(Cc2ccccc2)CC1 (stereo not drawn) do in these assays?
D2 antag: 1.9; D2 ag-1: -3.5; D2 PAM-1: -10.5; D2 ag-2: 44.9*; D2 PAM-2: -14.6; D3 arrestin ag: -11.7%; D2 ag-3: 4.1%

How did Cc1ccc(S(=O)(=O)N2CCOCC2)cc1NC(=O)CNCc1cccnc1 do in these assays?
D2 antag: 59.7*; D2 ag-1: 48.1*; D2 PAM-1: 62.6*; D2 ag-2: 76.6*; D2 PAM-2: -17.3; D3 arrestin ag: 3.55µM*; D2 ag-3: 35.5µM*

How did COc1ccc([C@H]2CC(=O)C=C(c3cccc4c3Oc3ccccc3S4)C2)cc1OC do in these assays?
D2 antag: 6.4; D2 ag-1: -1.2; D2 PAM-1: 3.1; D2 ag-2: 0.6; D2 PAM-2: 4.0; D3 arrestin ag: 2.9%; D2 ag-3: 4.4%
